In the library only some 14% were active in any assay of this set; here they are far more common.
Pf growth 48h = Primary qHTS for delayed death inhibitors of the malarial parasite plastid, 48 hour incubation | P. falciparum luciferase growth in erythrocytes, 48 h | Potency, µM (titrated, usually from 28.7 µM), for inactives: top-dose activity change, negative = inhibition, most hits filed as inhibitors | 310,000 tested, 5.9% active; note: potency is the fitted concentration of half-maximal effect; % is set by controls: 0 for no effect and ±100 for the full control effect
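Cell-based growth assay: transgenic P. falciparum expressing firefly luciferase, cultured in red cells within RPMI 1640 containing 0.5% w/v Albumax, 24 mM bicarbonate and gentamycin. A drop in luciferase activity indicates inhibition.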
LASV entry inh = qHTS for Inhibitors of binding or entry into cells for Lassa Virus; Lassa virus pseudotype entry inhibition, cell reporter; Potency, µM (top dose mostly 37.9 µM), without a hit: at the top dose activity change, negative = inhibition, actives largely listed as inhibitors; 300,000 tested, 1.2% active; AID 540256, 2011; calls by dose curve; tested in HEK293 cells; note: potency is the fitted concentration of half-maximal effect; % is set by controls: 0 for no effect and ±100 for the full control effect; nearly all actives have a fitted effect of over 50% in size
Pf growth 96h = Primary qHTS for delayed death inhibitors of the malarial parasite plastid, 96 hour incubation | P. falciparum luciferase reporter growth, 96 h | 320,000 tested, 6.9% active | Potency, µM (titrated, usually from 28.7 µM), for inactives: at the highest dose activity change, negative = inhibition, actives largely listed as inhibitors; note: potency is the fitted concentration of half-maximal effect; % is set by controls: 0 for no effect and ±100 for the full control effect
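Luminescence readout: decreased luciferase signal marks inhibited growth of reporter-expressing P. falciparum in infected red cells (2% hematocrit, 0.05% parasitemia final), exposed to compound two generations (96 h, 37 C, 5% CO2).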
HCMV antiviral = qHTS Assay for inhibitors of the human cytomegalovirus (HCMV); activity change, negative = inhibition, % at 57.5 µM; HFF cells, HCMV-luciferase reporter, 72 h; hits give low values; AID 1259415, 2018; 410,000 tested, 4.5% active; in the data active = activity change below about -60%; inconclusive = no clear call, values can overlap the other calls; inactive = above about -39%; note: % is set by controls: 0 for no effect and ±100 for the full control effect
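Luciferase read-out from HCMV-luciferase-infected HFFs (MOI 1 PFU/cell) 72 h post infection at 37C; compounds added after 16 h cell attachment; activity normalized between buffer-only basal and Salinomycin (10uM) inhibitor controls.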
MARV entry inh = qHTS for inhibitors of binding or entry into cells for Marburg Virus; Marburg virus pseudotyped entry inhibition, cell reporter; Potency, µM (titrated, usually from 37.8 µM), without a hit: at the highest dose activity change, negative = inhibition, actives largely listed as inhibitors; 300,000 tested, 1.8% active; calls by dose curve; tested in HEK293 cells; note: potency is the fitted concentration of half-maximal effect; % is set by controls: 0 for no effect and ±100 for the full control effect
HCV inhibitor = qHTS Assay for Inhibitors of Hepatitis C Virus (HCV); Huh7.5.1 HCVcc-Cre infection, luciferase reporter, 44 h; Potency, µM (series often up to 41.8 µM), without a hit: top-dose activity change, negative = inhibition, hits mostly inhibitors; 340,000 tested, 3.4% active; note: potency is the fitted concentration of half-maximal effect; % is set by controls: 0 for no effect and ±100 for the full control effect
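Antiviral activity was scored by luciferase reporter output from cells infected with HCVcc-Cre (~0.5 moi) in presence of compound, 44 h infection period, cells seeded 1,000/well 4 h prior.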
HCV confirm = qHTS Assay for Inhibitors of Hepatitis C Virus (HCV): Confirmation Assay for Cherry-picked Compounds; shares compounds with HCV inhibitor; Potency, µM (series often up to 41.8 µM), inactives show at the highest dose activity, negative = inhibition, hits mostly inhibitors; HCVcc-Cre infectious virus cell assay, luciferase, inhibition; 640 tested, 78% active; note: potency is the fitted concentration of half-maximal effect; nearly all actives have a fitted effect of over 80% in size
HCV cytotox = qHTS Assay for Inhibitors of Hepatitis C Virus (HCV): Cytotoxicity Counterscreen for Cherry-picked Compounds. 640 tested, 22% active. AID 720576, 2013. Potency, µM (doses to about 41.8 µM), for inactives: at the highest dose activity change, negative = cytotoxicity, most hits filed as inhibitors. shares compounds with HCV inhibitor. HCV host cell line cytotoxicity counterscreen;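 note: potency is the fitted concentration of half-maximal effect; 44 h compound exposure; % is set by controls: 0 for no effect and ±100 for the full control effect; nearly all actives have a fitted effect of over 55% in size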
An asterisk follows results filed as active; ? = inconclusive; / = no result given; [ ] = remark or other dose. Unless noted, calls come from the whole dose curve; as a rule, active = well fitted curve in the direction sought with a large enough effect; inconclusive = small, poorly fitted or top-dose-only effect, or another doubt; inactive = no such curve, though single readings can be large; an effect the other way counts as inactive or inconclusive.

SMILES	Pf growth 48h	LASV entry inh	Pf growth 96h	HCMV antiviral	MARV entry inh	HCV inhibitor	HCV confirm	HCV cytotox
Cc1ccc(-n2ncc(C(=O)N3CCN(c4cccc(C)c4C)CC3)c2C2CCNCC2)c(C)c1	/	-22%[46.1 µM]	/	-28	/	/	/	/
COc1ccc(CNC(=O)c2ccc3nc(C(C)C)oc3c2)cc1OC	/	-25%[46.1 µM]	/	8	/	/	/	/
Cc1cc(S(=O)(=O)Nc2ccc3ccccc3c2)c(C)s1	-7%	-16%	/	?	?	?	22µM*	?
CC1(c2ccc3ccccc3c2)NC(=O)N(CC(=O)N2CCN(Cc3ccccc3)CC2)C1=O (stereo not given)	?	/	?	/	/	3.2µM*	0.89µM*	3.1µM*
CCNC(=O)C1(C)CCN(C(=O)c2cccc(C#N)c2)C1 (stereo not given)	/	/	/	5	/	/	/	/
O=C(Nc1ccc(S(=O)(=O)Nc2ccccc2)cc1)c1ccc(CN2CCOCC2)cc1	?	/	32%	-90*	/	2.2µM*	1.8µM*	-93%
COc1ccc(OC)c(-c2cc(C(=O)NCc3ccco3)no2)c1	54%	-8%	-25%	97	-3%	?	28µM*	-14%
CCCc1ccc(C2C3=C(CC(C)(C)CC3=O)NC3=C2C(=O)c2ccccc23)cc1 (stereo not given)	9.3µM*	?	3.3µM*	?	?	2.2µM*	11µM*	?
CNc1nc(N2CCc3ccccc32)ncc1F	222%	?	/	95	25%	3.2µM*	20µM*	?
CCCn1c(=N)c(C(=O)NCc2cccnc2)cc2c(=O)n3ccccc3nc21	/	-10%[46.1 µM]	/	-13	?	/	/	/
CCCS(=O)(=O)NC(=O)C1(C)CCN(C(=O)c2ccccc2OC(F)(F)F)C1 (stereo not given)	/	/	/	16	/	/	/	/
CCCn1c(N)c(C(=O)COc2ccc(Br)cc2F)c(=O)n(C)c1=O	?	/	-16%	?	/	?	22µM*	-21%
CCC1Cc2[nH][nH]c(=O)c2C(CC)O1 (stereo not given)	/	/	/	12	/	/	/	/
CCOC(=O)C1(Cc2ccccc2C(F)(F)F)CCN(C2CCN(C(C)C)CC2)CC1	6%	?	15µM*	-69*	7.3µM*	3.2µM*	11µM*	-24%
C[C@@H]1CCCCO[C@@H](CN(C)CC2CCCCC2)[C@@H](C)CN([C@H](C)CO)C(=O)c2cc(NC(=O)Nc3ccc4c(c3)OCO4)ccc2O1	/	/	/	9	/	/	/	/
CC(C)(C)C1C/C(=C/c2ccccn2)C(=O)/C(=C/c2ccccn2)C1 (stereo not given)	2.1µM*	/	-21%	/	/	0.89µM*	1µM*	1.4µM*
COc1ccc(NC(=O)C2(C)CCCN(C(C)C)C2)cc1OC (stereo not given)	/	/	/	2	/	/	/	/
O=C(Nc1ncc(Cc2ccc(SC(F)F)cc2)s1)c1ccccc1	-9%	?	?	?	-4%	?	14µM*	28µM*
Cc1[nH]c2ccccc2c1/C=N/NC(=O)c1ccccc1	5%	/	2%	-10	/	-29%	/	/
C/C(CC1CC(C)(C)OC1=O)=N\NC(N)=S (stereo not given)	27%	23%	-12%	?	-9%[46.1 µM]	-24%	/	/
Cc1ccc(Cn2ncc3c(N4CCN(CCc5ccccc5)CC4)ncnc32)cc1	6.6µM*	-20%	?	-31	?	5µM*	11µM*	25µM*
Cn1nnnc1Sc1ncnc2scc(-c3ccc(C#N)cc3)c12	4.7µM*	/	1.9µM*	-94*	/	/	25µM*	25µM*
COc1cc(C)ccc1N(CCCN1C(=O)c2cccc3cccc(c23)C1=O)C(=O)c1cccs1	?	?	9.3µM*	?	?	5.6µM*	13µM*	36%
Cc1cc(C(=O)Nc2ccccc2C)n(-c2ccccc2)n1	6%[0.00184 µM]	6%	10%	?	-2%	18%	/	/
Cn1nc(C2CC2)cc1NC(=O)C1(C)CCN1C(=O)c1ccccc1CCc1ccccc1 (stereo not given)	/	/	/	31	/	/	/	/
SMILES	Pf growth 48h	LASV entry inh	Pf growth 96h	HCMV antiviral	MARV entry inh	HCV inhibitor	HCV confirm	HCV cytotox
O=C(Cc1csc(Nc2nc(=S)[nH]c3ccccc23)n1)N1CCN(c2cccc(C(F)(F)F)c2)CC1	-16%	/	2%	-14	23%[46.1 µM]	5.6µM*	13µM*	13µM*
Cc1cccc2c1-c1sc(C(=O)NCCCN3CCC(C)CC3)cc1CO2	?	/	?	?	/	5µM*	25µM*	-5%
COc1cccc(-n2cc(C(=O)NCCc3cccc(C)c3)c3ccccc3c2=O)c1	/	-9%[46.1 µM]	/	-36	/	/	/	/
CC(C)OCCCn1c(SCC(N)=O)nc2c(sc3ccccc32)c1=O	/	?	/	-36	/	/	/	/
O=C(O)c1ccc(-c2nn3c(=O)cc(N4CCNCC4)nc3s2)cc1	/	/	/	20	/	/	/	/
CCCCCOC(=O)CSc1nc2c(c(=O)[nH]c(=O)n2C)n1Cc1ccc(Cl)cc1	?	-3%	-9%	9	35%	2.8µM*	5.6µM*	20%
Clc1ccc2nc(-c3ccc(Br)s3)cn2c1	?	8.2µM*	-19%	6	?	?	6.3µM*	?
COc1ccc(NCCC(O)c2ccc(Cl)cc2)cc1 (stereo not given)	5%	?	-6%	?	-14%	18%	/	/
Cc1cc(C)cc(NC(=O)c2nnn(Cc3cc(C)ccc3C)c2N)c1	?	/	10µM*	/	/	?	11µM*	23%
O=S(=O)(Nc1ccc(-c2ccc(NS(=O)(=O)c3ccccc3)cc2)cc1)c1ccccc1	/	?	/	-11	-3%[46.1 µM]	3.2µM*	13µM*	2%
O=C(Nc1cc(-c2ccccc2)[nH]n1)c1ccc(Cl)cc1	-9%	/	-18%	34	/	?	/	/
COc1ccc(-n2nc(C(=O)N3CCCC(C)C3)c3c4ccccc4n(C)c3c2=O)cc1 (stereo not given)	/	-6%[46.1 µM]	/	-2	14%[46.1 µM]	/	/	/
COc1ccc(S(=O)(=O)N2CCOCC2)cc1NC(=O)CCCSc1ccccc1	/	/	/	-33	/	/	/	/
COc1ccc2[nH]c3c(c2c1)CCN1C(=O)C(CC(=O)NCCC2=CCCCC2)C[C@H](C(=O)N2CCCCC2)[C@@]31CCc1ccccc1 (stereo not given in full)	/	/	/	19	/	11%	/	/
CC1(C)NC(=O)N(CC(=O)Nc2nc(-c3ccc(F)cc3)cs2)C1=O	20%	6%	/	76	3%	3.5µM*	?	-5%

Source: PubChem BioAssay
